Records with an inconclusive call do not appear. Calls of active or inactive are those of the source. Rule for the calls, unless noted: active = hit-call score of the fitted dose curve at least 0.9, where 1 is the maximum; inconclusive = response in the unintended direction; inactive = score below 0.9.

The nature of assay [1]: IUF_NPC1b_proliferation_BrdU_72hr: Leibniz Research Institute for Environmental Medicine (IUF) 72-hour Neural Progenitor Cell Bromodeoxyuridine (BrdU) Proliferation Assay (NPC1b) (AID 2284207; active = hit-call score of the fitted dose curve at least 0.9, where 1 is the maximum; inactive = score below 0.9). In outline:
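Proliferation of primary human neural progenitor cells: 72 h compound treatment at 37C, 5% CO2, pH 7.2-7.6, in EGF/FGF-containing medium. Readout is BrdU uptake (last 16 h) by chemiluminescent ELISA, normalised to DMSO.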

Assay [2] can be described thus: IUF_NPC1a_proliferation_area_72hr: Leibniz Research Institute for Environmental Medicine (IUF) 72-hour Neural Progenitor Cell Proliferation Area Assay (NPC1a) (AID 2284208; active = hit-call score of the fitted dose curve at least 0.9, where 1 is the maximum; inactive = score below 0.9). Summed up: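 Measured in 3D suspension: each well held one primary hNPC sphere grown with EGF and FGF at pH 7.2-7.6. Compound stayed on for 72 h, then area was imaged; spheres lacking growth factors defined reduced proliferation.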

Assay [3] in a line: IUF_NPC1_viability_72hr: Viability Assessment at 72 hours in the Leibniz Research Institute for Environmental Medicine (IUF) Neural Progenitor Cell Proliferation Assay (NPC1) (AID 2284209; active = hit-call score of the fitted dose curve at least 0.9, where 1 is the maximum; inactive = score below 0.9). Summed up: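 Single spheres (0.25-0.35 mm) of human fetal cortex-derived neural progenitor cells were grown in proliferation medium with EGF and FGF at 37C and 5% CO2. They were exposed for 72 h without renewal, and viability was read by alamar blue resorufin fluorescence.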

Assay [4] in a line: IUF_NPC2c_oligodendrocyte_migration_120hr: Leibniz Research Institute for Environmental Medicine (IUF) 120-hour Neural Progenitor Cell Migration Assay for Oligodendrocyte Migration (NPC2c) (AID 2284297; active = hit-call score of the fitted dose curve at least 0.9, where 1 is the maximum; inactive = score below 0.9;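 note: O4-positive oligodendrocyte migration distance divided by radial glia migration distance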). Summed up: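 Using fetal brain neural progenitor spheres differentiating in N2 medium at 37C, compounds were present for 120 h. Oligodendrocyte migration distance, normalized to radial glia migration, was measured from imaged O4 staining.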

Assay [5] is described as follows: IUF_NPC2a_radial_glia_migration_120hr: Leibniz Research Institute for Environmental Medicine (IUF) 120-hour Neural Progenitor Cell Migration Assay for Radial Glia Migration (NPC2a) (AID 2284298; active = hit-call score of the fitted dose curve at least 0.9, where 1 is the maximum; inactive = score below 0.9). In outline:
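Exposure of 0.3 mm primary hNPC spheres runs day 0 to 120 h with a half-volume medium change at day 3. Fixed cells get Hoechst staining; high-content analysis of nuclear positions yields radial glia migration distance per well, compared against DMSO controls.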

Assay [6] can be described thus: IUF_NPC2b_neuronal_migration_120hr: Leibniz Research Institute for Environmental Medicine (IUF) 120-hour Neural Progenitor Cell Migration Assay for Neuron Migration (NPC2b) (AID 2284300; active = hit-call score of the fitted dose curve at least 0.9, where 1 is the maximum; inactive = score below 0.9). In outline: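 Fetal human NPC spheres migrate on PDL/laminin during 120 h compound treatment; neuronal migration distance, glia-normalized, scored versus DMSO control.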
Assay [7] can be described thus: IUF_NPC3_neuronal_differentiation_120hr: Leibniz Research Institute for Environmental Medicine (IUF) 120-hour Neuronal Differentiation Assay (NPC3) (AID 2284301; active = hit-call score of the fitted dose curve at least 0.9, where 1 is the maximum; inactive = score below 0.9). In outline:
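Single 0.3 mm neurospheres from human fetal cortex were plated in differentiation medium containing test compound. Medium was half-replaced on day 3. After 120 h cells were fixed, immunostained and imaged, and neuronal fraction was scored against DMSO control.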

Assay [8] in a line: IUF_NPC4_neurite_length_120hr: Leibniz Research Institute for Environmental Medicine (IUF) 120-hour Neuronal Morphology Assay for Neurite Length (NPC4) (AID 2284302; active = hit-call score of the fitted dose curve at least 0.9, where 1 is the maximum; inactive = score below 0.9). Summed up: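 Read-out is mean neurite length in µm of TUBB3-positive neurons, skeletonized from high-content fluorescence images after 120 h. Single 0.3 mm primary human neural progenitor spheres differentiated on poly-D-lysine/laminin under continuous compound exposure; DMSO was baseline.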

Assay [9] is described as follows: IUF_NPC4_neurite_area_120hr: Leibniz Research Institute for Environmental Medicine (IUF) 120-hour Neuronal Morphology Assay for Neurite Area (NPC4) (AID 2284305). In outline: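 Neurite area is read out as the mean pixel area, excluding nuclei, of skeletonized TUBB3-positive neurons imaged after 120 h. Primary human neural progenitor spheres differentiated on poly-D-lysine/laminin with compound present from day 0. Activity was referenced to DMSO controls.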

Assay [10] can be described thus: IUF_NPC2-5_cytotoxicity_72hr: Cytotoxicity Assessment at 72 hours in the Leibniz Research Institute for Environmental Medicine (IUF) Neural Progenitor Cell Migration and Differentiation Assay for Cytotoxicity (NPC2-5) (AID 2284306).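 Note: LDH release into supernatant measured by resorufin fluorescence marking membrane damage.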 In outline: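 Membrane integrity loss was scored from fluorescence (RFU) of resorufin generated by LDH in culture supernatant, 72 h after dosing. Differentiating human progenitor spheres received seven serial compound concentrations alongside a solvent control.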

Assay [11] is described as follows: IUF_NPC2-5_cytotoxicity_120hr: Cytotoxicity Assessment at 120 hours in the Leibniz Research Institute for Environmental Medicine (IUF) Neural Progenitor Cell Migration and Differentiation Assay (NPC2-5) (AID 2284307). Summed up: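 Membrane-integrity loss is quantified by LDH in supernatant after five days of exposure of migrating, differentiating human fetal NPC spheres; seven serially diluted concentrations are tested with DMSO kept at or below 0.1%.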

Assay [12] is described as follows: IUF_NPC2-5_cell_number_120hr: Cell Number Assessment at 120 hours in the Leibniz Research Institute for Environmental Medicine (IUF) Neural Progenitor Cell Migration and Differentiation Assay (NPC2-5) (AID 2284308; active = hit-call score of the fitted dose curve at least 0.9, where 1 is the maximum; inactive = score below 0.9;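 note: count of Hoechst-stained nuclei in migration zone around plated human neural progenitor spheres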). In outline:
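Seven-point serial dilutions plus solvent control were applied to plated 0.3 mm hNPC spheres at differentiation start, with medium half-replaced at day 3. Nuclei positive for Hoechst in the migration zone were enumerated at 120 h.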

Assay [13] is described as follows: IUF_NPC2-5_viability_120hr: Viability Assessment at 120 hours in the Leibniz Research Institute for Environmental Medicine (IUF) Neural Progenitor Cell Migration and Differentiation Assay (NPC2-5) (AID 2284312; active = hit-call score of the fitted dose curve at least 0.9, where 1 is the maximum; inactive = score below 0.9). Summed up:
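Alamar blue resorufin fluorescence read after 5 days of differentiation, with compound present from day 0 and replenished at day 3. Primary hNPC spheres on laminin-coated plates, 37C; seven concentrations plus solvent control, fitted against DMSO.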

Assay [14] in a line: IUF_NPC1_cytotoxicity_72hr: Cytotoxicity Assessment at 72 hours in the Leibniz Research Institute for Environmental Medicine (IUF) Neural Progenitor Cell Proliferation Assay (NPC1) (AID 2284332).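 Note: rising LDH signal means more cytotoxicity.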 In outline: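 Human fetal neural progenitor spheres (0.3 mm) in EGF/FGF proliferation medium, 37C, exposed 72 h without renewal. LDH release in supernatant read by resorufin fluorescence; gain of signal scored relative to dynamic range.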

Assay [15] has as its target Estrogen receptor (Homo sapiens) (UniProt P03372). Nature of the assay: CCTE_Deisenroth_AIME_96WELL_LUC_Active: CCTE's 96-well Estrogen Receptor Transactivation Assay with AIME metabolic competence (ERTA luciferase; metabolism positive), Deisenroth Lab (AID 2284023). In outline: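 Chemicals pre-incubated 2 h with alginate-immobilized phenobarbital/beta-naphthoflavone-induced male Sprague Dawley rat liver S9, then medium transferred to VM7Luc4E2 cells for 24 h luciferase read-out. 10-point series 0.002 - 200 uM; fitted relative to 17beta-estradiol.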

The target is the same in assay [16]. Nature of the assay: CCTE_Deisenroth_AIME_96WELL_LUC_Inactive: CCTE's 96-well Estrogen Receptor Transactivation Assay without AIME metabolic competence (ERTA luciferase; metabolism negative), Deisenroth Lab (AID 2284025). In outline:
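VM7Luc4E2 breast cells, luciferase read 24 h after dosing with medium pre-incubated 2 h on alginate-water lids (metabolism negative). 10-point series 0.002–200 uM, single technical replicate, n≥4; fit relative to 17beta-estradiol.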

Assay [17] in a line: CCTE_Deisenroth_AIME_96WELL_CTox_Active: Cytotoxicity Assessment (CTOX) in CCTE's 96-well Estrogen Receptor Transactivation Assay with AIME metabolic competence (metabolism positive), Deisenroth Lab (AID 2284028). Summed up: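 Chemicals (0.002–200 uM) were first incubated 2 h with alginate-immobilized phenobarbital/beta-naphthoflavone-induced male rat liver S9; conditioned medium then went onto VM7Luc4E2 cells for 24 h, with viability read by protease-substrate fluorescence, fitted bidirectionally.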

Assay [18] in a line: CCTE_Deisenroth_AIME_96WELL_CTox_Inactive: Cytotoxicity Assessment (CTOX) in CCTE's 96-well Estrogen Receptor Transactivation Assay without AIME metabolic competence (metabolism negative), Deisenroth Lab (AID 2284029). Summed up: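 Chemicals (0.002 - 200 uM, 10 points) incubated 2 h with alginate-water microspheres (no S9), then medium moved onto VM7Luc4E2 cells for 24 h. Viability by protease-substrate cleavage to fluorescent probe; bidirectional fitting.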

Chain of Estrogen receptor (Homo sapiens) (P03372 whole entry, looked up): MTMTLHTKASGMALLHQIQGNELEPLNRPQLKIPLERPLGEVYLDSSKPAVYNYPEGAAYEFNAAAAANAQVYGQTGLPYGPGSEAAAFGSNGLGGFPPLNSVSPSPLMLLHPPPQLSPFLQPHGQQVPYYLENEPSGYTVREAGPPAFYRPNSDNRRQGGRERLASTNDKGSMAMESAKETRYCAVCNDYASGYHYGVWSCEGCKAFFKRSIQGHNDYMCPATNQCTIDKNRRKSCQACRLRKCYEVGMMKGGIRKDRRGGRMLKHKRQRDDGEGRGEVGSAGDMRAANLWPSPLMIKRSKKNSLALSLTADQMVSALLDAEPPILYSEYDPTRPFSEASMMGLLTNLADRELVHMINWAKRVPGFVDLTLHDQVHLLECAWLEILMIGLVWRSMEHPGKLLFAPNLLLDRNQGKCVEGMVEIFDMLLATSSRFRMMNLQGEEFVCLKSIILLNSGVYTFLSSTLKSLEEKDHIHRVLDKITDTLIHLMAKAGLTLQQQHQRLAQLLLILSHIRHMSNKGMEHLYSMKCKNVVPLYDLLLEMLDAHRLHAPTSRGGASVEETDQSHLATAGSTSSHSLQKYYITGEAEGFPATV

For orientation: AC50 means the midpoint of the concentration-response curve, whichever way the signal moves. As for `CCCCOCCOP(=O)(O)OCCOCCCC`, the compound was classed as inactive in [1], in assay [2], in assay [4], in [5], in assay [6] and in assay [7]. For the same compound, the result in [8], in [9], in assay [10], in assay [11], in assay [12] and in [13] was inactive. For the same compound, the compound was called inactive in assay [14]. In assay [3], the half-maximal activity concentration (AC50) was 2.46 µM (active).

In the case of `COc1ccc(C=Cc2ccc(OC)cc2)cc1`, the call in assay [15], in [16], in [17] and in assay [18] was inactive.

Consider `Oc1ccccc1Cc1ccccc1`, for which the concentration at half-maximal activity (AC50) in assay [15] was 27.7 µM (active); in assay [16] it was 27.7 µM (active); in assay [17], 162 µM (active); in [18], 175 µM (active).

The values above are taken from PubChem BioAssay (EPA / NIEHS).
